Results filed as inconclusive are left out. Active and inactive are the calls of the source. Unless noted, calls follow the shape of the dose curve; as a rule, active = well fitted curve in the direction sought with a large enough effect in the repeat runs; inconclusive = weak or mixed curves; inactive = no such curve, though single readings can be large; an effect the other way counts as inactive or inconclusive.
How the values were obtained:
[1] = qHTS assay to identify aromatase inhibitors - cell viability counter screen (AID 743084);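 also: cells stimulated with testosterone during compound exposure; nearly all actives have a fitted effect of over 55% in size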; also: potency is read from the fitted curve at half-maximal effect
[2] = qHTS assay to identify small molecule that activate the aryl hydrocarbon receptor (AhR) signaling pathway - cell viability counter screen (AID 743086);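 also: HepG2 liver cells carrying the AhR DRE luciferase reporter; series mostly up to about 70 µM; nearly all actives have a fitted effect of over 45% in size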
Outline: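 HepG2-AhR-luc (HG2L7.5c1) cells, 4000/well, were preincubated 5 h at 37C, exposed to compound in qHTS format for 24 hr at 37C, then given CellTiter-Fluor for 30 min; viability was read as fluorescence in the reporter wells.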

[3] = target: Peroxisome proliferator-activated receptor gamma (Homo sapiens) (UniProt P37231); assay: qHTS assay to identify small molecule agonists of the peroxisome proliferator-activated receptor gamma (PPARg) signaling pathway (AID 743094; active = well fitted activation curve with a large enough effect in the signal ratio in the repeat runs, not every such curve was filed as active; the % refers to the signal ratio)
Outline: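 HEK293H PPARg-bla cells, 5 h settle at 37C/5% CO2; compound (DMSO) 17 h, 37C; B/G FRET substrate 1 h RT; fluorescence intensity read-out. qHTS format.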

[4] = qHTS assay for small molecule agonists of the antioxidant response element (ARE) signaling pathway - cell viability counter screen (AID 743203; calls by dose curve; also: nearly all actives have a fitted effect of over 55% in size)
Outline: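 Luminescence read-out (CellTiter-Glo, 30 min at room temperature) measured cell viability in the same wells as the ARE beta-lactamase reporter. HepG2 ARE-bla cells were treated with compounds for 16 hrs at 37C/5% CO2.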

[5] = qHTS assay for small molecule activators of the heat shock response signaling pathway - cell viability counter screen (AID 743209); also: nearly all actives have a fitted effect of over 50% in size
Outline: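 HSE-bla HeLa; 1500 cells/well; overnight 37 C, 5% CO2; compound 5 h 37 C; LiveBLAzer B/G substrate 2.5 h RT; CellTiter-Glo 30 min RT; luminescence.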

[6] = qHTS assay for small molecule activators of the heat shock response signaling pathway (AID 743210; active = well fitted activation curve with a large enough effect in the signal ratio in the repeat runs, with a control signal flat, not every such curve was filed as active; the % refers to the signal ratio; also: series mostly up to about 63 µM)
Outline: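 Heat shock element–beta-lactamase HeLa reporter cells; qHTS with compounds for 5 h at 37 C; detection by FRET substrate fluorescence after 2.5 h at RT.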

[7] = qHTS assay to identify small molecule antagonists of the peroxisome proliferator-activated receptor delta (PPARd) signaling pathway - cell viability counter screen (AID 743213); also: nearly all actives have a fitted effect of over 50% in size
Outline: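 CellTiter-Glo was added to PPARd-bla HEK293H wells following 17 h compound treatment in the presence of 300 nM L165041. Luminescence was recorded after 30 min at room temperature.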

[8] = qHTS assay to identify small molecule agonists of the farnesoid-X-receptor (FXR) signaling pathway - cell viability counter screen (AID 743218); also: nearly all actives have a fitted effect of over 45% in size
Outline: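 Luminescence from CellTiter-Glo, read after 30 min at RT, reports viability of GeneBLAzer FXR-UAS-bla HEK 293T cells treated 16 h with compounds in the wells used for the beta-lactamase reporter.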

[9] = qHTS assay to identify small molecule antagonists of the farnesoid-X-receptor (FXR) signaling pathway - cell viability counter screen (AID 743221; active = well fitted cell-killing curve with a large enough effect in the repeat runs, not every such curve was filed as active; also: nearly all actives have a fitted effect of over 50% in size)
Outline: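 GeneBLAzer FXR-UAS-bla HEK 293T cells, compound plus chenodeoxycholic acid (50 uM final), 16 h at 37 C. CellTiter-Glo added to the same wells after the beta-lactamase read; luminescence read after 30 min at room temperature as viability.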

[10] = target: Vitamin D3 receptor (Homo sapiens) (UniProt P11473); assay: qHTS assay to identify small molecule agonists of the vitamin D receptor (VDR) signaling pathway (AID 743222; calls by dose curve)
Outline: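 Beta-lactamase reporter readout (LiveBLAzer B/G FRET, 2 h RT) in VDR-bla cells after 16 h compound treatment at 37C, 5% CO2; cells pre-incubated 4 h before pin transfer of DMSO solutions.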

[11] = target: Vitamin D3 receptor (Homo sapiens) (UniProt P11473); assay: qHTS assay to identify small molecule antagonists of the vitamin D receptor (VDR) signaling pathway (AID 743223; active = well fitted inhibition curve with a large enough effect in the signal ratio in the repeat runs, not every such curve was filed as active; the % refers to the signal ratio)
Outline: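 VDR-bla cells were treated with compound plus 3 nM final 1alpha,25-dihydroxyvitamin D3 for 16 h at 37C. Beta-lactamase reporter read by B/G FRET substrate fluorescence after 2 h at room temperature. qHTS format.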

[12] = qHTS assay to identify small molecule antagonists of the peroxisome proliferator-activated receptor gamma (PPARg) signaling pathway - cell viability counter screen (AID 743194); also: nearly all actives have a fitted effect of over 55% in size
Outline: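 PPARg-UAS-bla HEK293H cells were plated, rested 5 h at 37 C, then treated with compounds plus rosiglitazone (50 nM final) for 17 h at 37 C; viability was then read by CellTiter-Glo luminescence after 30 min at room temperature.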

[13] = qHTS assay for small molecule agonists of the antioxidant response element (ARE) signaling pathway (AID 743202; active = well fitted activation curve with a large enough effect in the signal ratio in the repeat runs, not every such curve was filed as active; the % refers to the signal ratio; also: potency is read from the fitted curve at half-maximal effect)
Outline: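 Following a 16 h, 37 C exposure of reporter HepG2 cells (ARE-driven beta-lactamase, 2,000 cells/well) to compounds, FRET substrate was applied for 2 h at room temperature and fluorescence intensity recorded.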

[14] = qHTS assay to identify small molecule agonists of the peroxisome proliferator-activated receptor delta (PPARd) signaling pathway - cell viability counter screen (AID 743211); also: nearly all actives have a fitted effect of over 55% in size
Outline: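 PPARd-bla HEK293H cells (3000/well) were pre-incubated 5 h at 37 C, then exposed to compound for 17 h at 37 C. After 2 h with LiveBLAzer substrate, CellTiter-Glo was added to the same wells; luminescence read after 30 min at room temperature.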

[15] = target: Peroxisome proliferator-activated receptor delta (Homo sapiens) (UniProt Q03181); assay: qHTS assay to identify small molecule agonists of the peroxisome proliferator-activated receptor delta (PPARd) signaling pathway (AID 743212; calls by dose curve)
Outline: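 Beta-lactamase reporter read by fluorescence (LiveBLAzer B/G FRET, 2 h, room temperature). Test agents, in DMSO, incubated at 37 C with PPARd-bla HEK293H cells.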

[16] = target: Peroxisome proliferator-activated receptor delta (Homo sapiens) (UniProt Q03181); assay: qHTS assay to identify small molecule antagonists of the peroxisome proliferator-activated receptor delta (PPARd) signaling pathway (AID 743215; active = well fitted inhibition curve with a large enough effect in the signal ratio in the repeat runs, not every such curve was filed as active; the % refers to the signal ratio;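 also: cells stimulated with agonist L165041 at 300 nM final during compound exposure; series mostly up to about 62 µM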)
Outline: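 HEK293H GeneBLAzer PPARd UAS-bla reporter cells; cpd + L165041 300 nM final, 17 h 37 C; LiveBLAzer B/G FRET substrate 2 h RT; fluorescence intensity read-out. Antagonist mode.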

[17] = target: Bile acid receptor (Homo sapiens) (UniProt Q96RI1); assay: qHTS assay to identify small molecule antagonists of the farnesoid-X-receptor (FXR) signaling pathway (AID 743217; active = well fitted inhibition curve with a large enough effect in the signal ratio in the repeat runs, not every such curve was filed as active; the % refers to the signal ratio)
Outline: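 Read-out: beta-lactamase FRET fluorescence (LiveBLAzer B/G substrate, 2 h, room temperature) in GeneBLAzer FXR-UAS-bla HEK 293T cells. Compounds were co-dosed with 50 uM chenodeoxycholic acid (final) and incubated 16 h at 37 °C.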

[18] = target: Bile acid receptor (Homo sapiens) (UniProt Q96RI1); assay: qHTS assay to identify small molecule agonists of the farnesoid-X-receptor (FXR) signaling pathway (AID 743220; active = well fitted activation curve with a large enough effect in the signal ratio in the repeat runs, not every such curve was filed as active; the % refers to the signal ratio)
Outline: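 FXR-UAS-bla HEK 293T cells carrying a UAS-driven beta-lactamase reporter were plated for 5 h at 37C/5% CO2, then exposed to DMSO-dissolved Tox21 10K compounds for 16 h at 37C. A LiveBLAzer B/G FRET substrate was loaded for 2 h at room temperature before fluorescence reading.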

[19] = target: Peroxisome proliferator-activated receptor gamma (Homo sapiens) (UniProt P37231); assay: qHTS assay to identify small molecule antagonists of the peroxisome proliferator-activated receptor gamma (PPARg) signaling pathway (AID 743191; calls by dose curve; also: series mostly up to about 63 µM; nearly all actives have a fitted effect of over 30% in size)
Outline: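 GeneBLAzer PPARg UAS-bla HEK293H cells carrying a UAS-driven beta-lactamase reporter were plated at 3000 cells/well, preincubated 5 h at 37C, then given compound for 17 h at 37C; LiveBLAzer B/G FRET substrate was read after 1 h at room temperature.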

Measured: Potency

Sequence of Vitamin D3 receptor (Homo sapiens) (P11473 whole entry, looked up): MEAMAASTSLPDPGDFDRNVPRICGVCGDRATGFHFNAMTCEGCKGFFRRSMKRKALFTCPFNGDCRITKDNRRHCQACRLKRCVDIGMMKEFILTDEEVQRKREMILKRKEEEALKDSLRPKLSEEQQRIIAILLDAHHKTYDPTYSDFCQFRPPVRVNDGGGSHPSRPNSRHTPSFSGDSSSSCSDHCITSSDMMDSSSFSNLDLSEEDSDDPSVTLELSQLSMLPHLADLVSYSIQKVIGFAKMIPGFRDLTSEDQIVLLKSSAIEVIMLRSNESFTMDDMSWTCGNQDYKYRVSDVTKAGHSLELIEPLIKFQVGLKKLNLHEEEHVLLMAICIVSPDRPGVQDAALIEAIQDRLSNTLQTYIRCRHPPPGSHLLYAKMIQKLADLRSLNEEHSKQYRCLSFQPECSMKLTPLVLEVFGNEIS
Sequence of Peroxisome proliferator-activated receptor delta (Homo sapiens) (Q03181 whole entry, looked up): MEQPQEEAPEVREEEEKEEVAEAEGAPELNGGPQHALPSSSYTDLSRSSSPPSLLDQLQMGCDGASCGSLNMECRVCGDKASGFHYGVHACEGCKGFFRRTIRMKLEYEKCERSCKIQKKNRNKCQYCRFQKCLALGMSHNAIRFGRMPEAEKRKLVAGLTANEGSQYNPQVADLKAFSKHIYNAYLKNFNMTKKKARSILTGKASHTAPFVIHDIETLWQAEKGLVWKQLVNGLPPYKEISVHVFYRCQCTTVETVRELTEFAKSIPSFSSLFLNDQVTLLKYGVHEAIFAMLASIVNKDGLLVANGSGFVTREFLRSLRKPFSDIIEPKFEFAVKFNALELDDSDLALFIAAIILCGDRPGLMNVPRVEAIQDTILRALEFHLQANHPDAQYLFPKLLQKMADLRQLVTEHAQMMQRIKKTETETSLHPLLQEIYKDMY
Sequence of Peroxisome proliferator-activated receptor gamma (Homo sapiens) (P37231 whole entry, looked up): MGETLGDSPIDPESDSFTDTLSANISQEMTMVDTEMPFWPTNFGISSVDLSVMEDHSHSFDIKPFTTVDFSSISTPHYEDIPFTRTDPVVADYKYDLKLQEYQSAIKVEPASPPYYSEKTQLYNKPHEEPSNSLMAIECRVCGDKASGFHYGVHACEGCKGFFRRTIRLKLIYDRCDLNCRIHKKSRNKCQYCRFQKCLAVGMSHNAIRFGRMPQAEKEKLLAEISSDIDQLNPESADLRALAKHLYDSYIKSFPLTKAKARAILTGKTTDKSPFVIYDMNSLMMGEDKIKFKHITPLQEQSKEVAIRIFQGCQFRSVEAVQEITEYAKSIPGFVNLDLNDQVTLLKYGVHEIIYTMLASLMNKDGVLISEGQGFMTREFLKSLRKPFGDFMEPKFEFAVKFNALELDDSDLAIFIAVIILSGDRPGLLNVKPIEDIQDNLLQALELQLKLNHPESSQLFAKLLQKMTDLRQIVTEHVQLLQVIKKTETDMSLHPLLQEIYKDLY
Sequence of Bile acid receptor (Homo sapiens) (Q96RI1 whole entry, looked up): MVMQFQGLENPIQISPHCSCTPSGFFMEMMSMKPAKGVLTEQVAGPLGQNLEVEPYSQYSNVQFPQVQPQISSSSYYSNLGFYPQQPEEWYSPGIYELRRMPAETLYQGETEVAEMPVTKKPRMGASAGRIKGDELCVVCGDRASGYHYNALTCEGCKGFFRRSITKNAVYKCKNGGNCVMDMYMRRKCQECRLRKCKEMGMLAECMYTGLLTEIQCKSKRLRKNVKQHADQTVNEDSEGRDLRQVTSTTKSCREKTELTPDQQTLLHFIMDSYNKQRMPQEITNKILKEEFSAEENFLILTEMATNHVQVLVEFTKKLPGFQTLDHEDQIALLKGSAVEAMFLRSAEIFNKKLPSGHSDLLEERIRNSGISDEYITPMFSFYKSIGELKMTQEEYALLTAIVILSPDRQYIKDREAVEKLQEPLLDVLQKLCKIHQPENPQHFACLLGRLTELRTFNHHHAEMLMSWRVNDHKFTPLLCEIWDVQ

CCCCCCC/C=C/C=O
not listed: [12] | [13] | [14] | [15] | [16] | [17] | [18] | [19]
inactive: all other assays above

c1ccc(-c2ccc(-c3ccccc3)cc2)cc1
not listed: [6] | [10] | [19]
inactive: all other assays above

C=CC(C)(O)CC/C=C(/C)CCC=C(C)C (centres undefined)
not listed: [3] | [8] | [10] | [11] | [13] | [15] | [19]
inactive: all other assays above

CCOc1cc(OCC)c(C(C)=O)cc1OCC
active: [1] 26.8 µM
not listed: [6] | [12] | [13]
inactive: all other assays above

CC(C(=O)O)c1ccc(/C=C2\CCCCC2=O)cc1 (centres undefined)
active: [13] 29.8 µM
not listed: [3] | [11] | [15] | [17] | [18]
inactive: all other assays above

FC(F)(Cl)C(F)(Cl)Cl
not listed: [8] | [12] | [16] | [17] | [18]
inactive: all other assays above

CCCCCC1CCC(=O)O1 (centres undefined)
not listed: [3] | [12] | [16]
inactive: all other assays above

CCCN(C1CCN(C(=O)C2CCNCC2)CC1)[C@@H]1CCc2ccc(OC)cc2C1
not listed: [4] | [8] | [13] | [14] | [17] | [18]
inactive: all other assays above

CC(CCl)OC(C)CCl (centres undefined)
not listed: [3] | [10] | [11] | [16] | [17] | [18]
inactive: all other assays above

O=c1c2ccccc2oc2ccccc12
inactive: [1] | [2] | [12] | [13] | [4] | [5] | [14] | [9] | [10]
